PubChem BioAssay (Tox21)
Values without a mark were called inactive. Records with an inconclusive call do not appear. A call without a number means that no potency is given here. Active and inactive are the calls of the source. Unless noted, the call rests on the fitted dose curve; in most records, active means well fitted curve in the direction sought with a large enough effect in the repeat runs; inconclusive means weak or mixed curves; inactive means no such curve, though single readings can be large; an effect the other way counts as inactive or inconclusive.

How the values were obtained:
[1] = qHTS assay for small molecule agonists of the p53 signaling pathway (AID 651631; calls by dose curve; further: nearly all actives have a fitted effect of over 15% in size)
How it was run: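 Quantitative high-throughput format: 4,000 p53RE-bla HCT-116 cells/well, 5 h pre-incubation, 16 h compound exposure at 37 °C, 2 h room-temperature substrate step, fluorescence intensity measured.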

[2] = qHTS assay for small molecules that induce genotoxicity in human embryonic kidney cells expressing luciferase-tagged ATAD5 (AID 651632); further: nearly all actives have a fitted effect of over 15% in size
How it was run: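 A rise in luciferase signal from ATAD5-tagged HEK293T cells marks genetic stress. Cells were exposed to compounds for 16 hr at 37C, 5% CO2, then luciferase was quantified after a 30 min room-temperature incubation with Amplite.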

[3] = qHTS assay for small molecule agonists of the p53 signaling pathway - cell viability (AID 651633; calls by dose curve;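 further: p53RE-bla HCT reporter cells with a stable beta-lactamase p53 reporter; series mostly up to about 83 µM; nearly all actives have a fitted effect of over 30% in size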)
How it was run: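 Viability counter-read: CellTiter-Glo luminescence (30 min, room temperature) in the same p53RE-bla plates. These plates had been exposed to compounds for 16 h at 37 C.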

[4] = qHTS assay for small molecules that induce genotoxicity in human embryonic kidney cells expressing luciferase-tagged ATAD5 - cell viability (AID 651634; calls by dose curve; further: nearly all actives have a fitted effect of over 25% in size)
How it was run: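 Cytotoxicity counter-readout: after 15.5 hr compound treatment at 37C, live-cell protease activity in ATAD5-luciferase HEK293T cells measured by CellTiter-Fluor fluorescence, 30 min development at 37C.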

[5] = qHTS assay for small molecule disruptors of the mitochondrial membrane potential - cell viability (AID 720634; calls by dose curve;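 further: human HepG2 liver cancer cells; series mostly up to about 83 µM; nearly all actives have a fitted effect of over 20% in size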)
How it was run: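 Cytotoxicity was quantified from ATP content by CellTiter-Glo luminescence in the same wells as the MMP dye read-out. HepG2 (2,000 cells/well) were plated overnight and exposed to compounds for 1 hr at 37 C.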

[6] = qHTS assay to test for compound auto fluorescence at 590 nm (red) in HepG2 cells (AID 720674)
How it was run: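 Red autofluorescence (Ex/Em 540/590 nm, Rose Bengal sodium equivalents) was measured in HepG2 cells, 2,000 per well in MEM plus 10% FBS, plated overnight at 37 C. Readings were taken 1 hr after adding 23 nL compound or DMSO, at 37 C and 5% CO2.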

[7] = qHTS assay to test for compound auto fluorescence at 535 nm (green) in HepG2 cells (AID 720675)
[8] = qHTS assay to test for compound auto fluorescence at 460 nm (blue) in HEK293 cells (AID 720678)
How it was run: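 After cell attachment (4-5 hr, 37C), compounds were pinned onto HEK293 monolayers in 10% dialyzed FBS medium. The blue channel (405/460 nm) was read following overnight culture. Equivalency was calculated against triamterene.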

[9] = qHTS assay to test for compound auto fluorescence at 590 nm (red) in HEK293 cells (AID 720679)
How it was run: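 Plates of HEK293 cells (10% dialyzed FBS) are treated with 23 nL compound or DMSO vehicle after a 4-5 hr attachment period, incubated overnight at 37C, and read for red fluorescence at 540/590nm.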

[10] = qHTS assay for small molecule disruptors of the mitochondrial membrane potential (AID 720635); further: potency means the concentration at half of the fitted maximal effect
How it was run: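 Mitochondrial membrane potential tracked with Mito-MPS dye, red aggregates (ex 540/em 590 nm) against green monomers (ex 490/em 535 nm). Compound treatment 1 hr at 37C, dye 30 min in HepG2.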

Compound	outcome [1]	outcome [2]	outcome [3]	Potency [4]	outcome [5]	outcome [6]	outcome [7]	outcome [8]	outcome [9]	Potency [10]	fluorescence, relative to Rose Bengal [6]	fluorescence, % of fluorescein control [7]	fluorescence, % of triamterene [8]	fluorescence, % of fluorescent control [9]
C=CC/C=C/C	inactive	inactive	inactive	inactive	inactive	inactive	inactive	inactive	inactive					
C=CCCCC	inactive	inactive	inactive	inactive		inactive	inactive	inactive	inactive					
Cc1ccccc1C(N)=O	inactive	inactive	inactive		inactive	inactive	inactive	inactive	inactive	inactive				
CCCCCCCCCCOC(C)=O	inactive	inactive	inactive	inactive		inactive	inactive	inactive	inactive	inactive				
CC(=O)CC(=O)Nc1ccc(C)cc1C	inactive	inactive	inactive	inactive	inactive	inactive	inactive	inactive	inactive					
O=C(O)c1cc2ccccc2nc1C(=O)O	inactive	inactive	inactive	inactive	inactive	inactive	inactive	inactive	inactive					
O=C(O)CCCCCC(=O)O	inactive	inactive	inactive		inactive	inactive	inactive	inactive	inactive	inactive				
CCCCCCCCCOC(=O)CCCCC(=O)OCCCCCCC	inactive	inactive	inactive	inactive	inactive	inactive	inactive	inactive	inactive					
Cc1c(N)cccc1Cl	inactive	inactive	inactive	inactive		inactive	inactive	inactive	inactive	inactive				
CC(C)c1ccc(C=O)cc1	inactive	inactive	inactive	inactive		inactive	inactive	inactive	inactive	inactive				
C=CC(=O)OCC1CCCO1 (centres undefined)	inactive	inactive	inactive	inactive	inactive	inactive	inactive	inactive	inactive					
O=C(O)CONC(=O)c1ccccc1	inactive	inactive	inactive	inactive	inactive	inactive	inactive	inactive	inactive					
CCc1occc(=O)c1O	inactive	inactive	inactive	inactive		inactive	inactive	inactive	inactive					
CC1=C(C(=O)O)N2C(=O)[C@@H](NC(=O)[C@H](N)c3ccccc3)[C@H]2SC1	inactive	inactive	inactive	inactive	inactive	inactive	inactive	inactive	inactive					
CCCCOCC(C)O (centres undefined)	inactive	inactive	inactive	inactive		inactive	inactive	inactive	inactive					
COC(=O)c1cccc(Cl)c1	inactive	inactive	inactive	inactive		inactive	inactive	inactive	inactive	inactive				
CCCC(CC)c1ccccc1 (centres undefined)	inactive	inactive	inactive	inactive	inactive	inactive	inactive	inactive	inactive					
C[C@@H](O)C(=O)O	inactive	inactive	inactive		inactive	inactive	inactive	inactive	inactive					
CCOC(=O)CC1(C)OCC(C)O1 (centres undefined)	inactive	inactive		inactive	inactive	inactive	inactive	inactive	inactive	inactive				
[O]=[Mo](=[O])=[O]	inactive	inactive		inactive	inactive					inactive	-0.0279% [at 18.6 µM]	0.0234% [at 18.6 µM]	0.132% [at 18.6 µM]	0.419% [at 18.6 µM]
CC1c2ccccc2CN1NC(=O)c1ccc(Cl)c(S(N)(=O)=O)c1 (centres undefined)	inactive	inactive	inactive		inactive	inactive	inactive	inactive	inactive	inactive				
CC1OCCC1=O (centres undefined)	inactive	inactive		inactive		inactive	inactive	inactive	inactive	inactive				
O=C1OCCO1	inactive	inactive		inactive		inactive	inactive	inactive	inactive					
CCCCCc1cccc(=O)o1	inactive	inactive	inactive		inactive	inactive	inactive	inactive	inactive	inactive				
CSc1cnccn1	inactive	inactive		inactive	inactive	inactive	inactive	inactive	inactive	inactive				
CC/C=C\CCOC(=O)c1ccccc1O	inactive	inactive	inactive		inactive	inactive	inactive	inactive	inactive					
CC(=O)O[C@@H]1CC2CCC1(C)C2(C)C (some centres undefined)	inactive	inactive		inactive	inactive	inactive	inactive	inactive	inactive	inactive				
Cn1c(=O)c2[nH]c(Br)nc2n(C)c1=O	inactive	inactive	inactive			inactive	inactive	inactive	inactive					
CCC(=O)c1c(O)cc(O)cc1O	inactive	inactive				inactive	inactive	inactive	inactive	11.9 µM (active)				
